From PubChem
An excerpt weighted towards active compounds, which were near 1.6% of everything screened.
HTR2A ag – mouse Htr2a agonists via beta-arrestin recruitment, primary screen, cell-based, luminescence; 5-hydroxytryptamine receptor 2A (Mus musculus), P35363; CHO-K1 mHTR2A beta-arrestin complementation; percent of 30 µM serotonin response; activation, % at 7.6 µM; actives 0.66% (n = 360,000);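 active means activation above a run cutoff, the mean activation of all tested compounds plus 3 SD, cut at about 14% in these data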;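 further: 0% = plate median of compound wells and 100% = 30 µM serotonin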
MOR-DOR inv ag – inverse agonists of MOR-DOR heterodimerization, primary screen, cell-based, luminescence; Mu-type opioid receptor (Homo sapiens) + Delta-type opioid receptor (Homo sapiens), …; cell-based MOR-DOR heterodimer luminescence, inverse agonism; inhibition, % at 9.3 µM; actives 0.21% (n = 340,000); in the data active means inhibition above about 22%, passing the limit was not always enough;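 further: 0% = cells with DMSO and 100% = wells without cells with DMSO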
Target sequence (P35372 whole entry, looked up): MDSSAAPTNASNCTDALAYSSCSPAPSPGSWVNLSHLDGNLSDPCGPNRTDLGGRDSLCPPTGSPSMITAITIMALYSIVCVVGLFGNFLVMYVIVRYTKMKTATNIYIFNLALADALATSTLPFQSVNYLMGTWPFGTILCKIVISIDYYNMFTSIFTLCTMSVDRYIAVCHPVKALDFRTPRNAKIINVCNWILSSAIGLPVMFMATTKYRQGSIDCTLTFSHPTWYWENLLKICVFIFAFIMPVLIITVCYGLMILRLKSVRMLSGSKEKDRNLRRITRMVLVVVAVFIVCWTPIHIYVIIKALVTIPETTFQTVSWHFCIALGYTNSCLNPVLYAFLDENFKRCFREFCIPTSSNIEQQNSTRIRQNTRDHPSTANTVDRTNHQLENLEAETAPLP
Target sequence (P41143 whole entry, looked up): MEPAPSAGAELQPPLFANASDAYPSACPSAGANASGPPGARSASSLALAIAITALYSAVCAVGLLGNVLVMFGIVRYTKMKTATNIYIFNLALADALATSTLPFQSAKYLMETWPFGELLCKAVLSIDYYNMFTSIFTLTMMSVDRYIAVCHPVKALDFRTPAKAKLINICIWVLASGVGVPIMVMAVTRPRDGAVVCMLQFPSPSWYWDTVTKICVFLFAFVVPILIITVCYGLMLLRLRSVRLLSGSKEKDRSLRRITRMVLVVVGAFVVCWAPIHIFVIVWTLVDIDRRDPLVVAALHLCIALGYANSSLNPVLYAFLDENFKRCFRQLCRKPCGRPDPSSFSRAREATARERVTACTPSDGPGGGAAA
MOR-DOR ag – agonists of OPRM1-OPRD1 heterodimerization, primary screen, cell-based, luminescence | actives 0.3% (n = 340,000) | activation, % at 9.3 µM | AID 504326, 2011 | cells; in the data active means activation above about 18%;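 further: 0% = vehicle-treated cells and 100% = reference agonist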
HTR5A inv ag – HTR5A inverse agonists in luminescence cell assay, primary screen, counter-screen for OPRM1-OPRD1 heterodimer inverse agonist project, full-deck HTS | 5-hydroxytryptamine receptor 5A (Homo sapiens), P47898 | HTR5A cell line, inverse agonism | inhibition, % at 9.3 µM | actives 0.083% (n = 340,000); in the data active means inhibition mostly above about 23%, no sharp cut-off; inactive means mostly below about 18%;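 further: 0% = cells with DMSO and 100% = no-cell wells with DMSO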
HTR5A ag – HTR5A agonists in luminescence cell assay, primary screen, counter-screen for OPRM1-OPRD1 heterodimer agonist project, full-deck HTS. 5-hydroxytryptamine receptor 5A (Homo sapiens), P47898. cell-based. activation, % at 9.3 µM. actives 0.61% (n = 340,000); in the data active means activation mostly above about 9.5%, no sharp cut-off; inactive means mostly below about 7.6%;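 further: 0% = cells with vehicle only and 100% = reference agonist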
The depositor's hits bear a star; . = no result shown.

SMILES	HTR2A ag	MOR-DOR inv ag	MOR-DOR ag	HTR5A inv ag	HTR5A ag
N#Cc1c(N)nc(SCC(=O)OCc2ccccc2)c(C#N)c1-c1ccco1	-1	8	-1	0	0
C/C(=N/NS(=O)(=O)c1cc(C)ccc1C)c1c[nH]c2ccccc12	-1	-4	1	-5	12*
CCC[C@@H]1C[C@@H](C(=O)NC(C(C)Cl)[C@H]2O[C@H](SC)[C@H](O)[C@@H](O)[C@H]2O)N(C)C1 (stereo partly drawn)	40*	3	-1	3	-1
Cc1ccc(S(=O)(=O)Cn2nnnc2C(CC(C)C)N2CCN(C3CCCC3)CC2)cc1 (stereo not drawn)	-8	6	-1	3	3
CCOC(=O)C1CCCN(CCC(=O)Nc2cc(C)cc(C)c2)C1 (stereo not drawn)	2	13	-3	-25	10*
C=CCn1c(=O)/c(=C\c2ccccn2)s/c1=C(/C#N)C(=O)NCC1CCCO1 (stereo not drawn)	5	1	0	-4	2
CCN(CC)CCNC(=O)c1ccc(NC(=O)c2cc(S(=O)(=O)N3CCCCC3)ccc2C)cc1	-9	8	-1	-31	12*
CC(C)c1cc(C(=O)NNC(=S)NCc2ccco2)c(O)c(C(C)C)c1	2	-74	15	-26	10*
O=C(NNc1ccccc1)NC(Cc1ccccc1)C(=O)O (stereo not drawn)	2	17	-3	3	-1
C/C(=N/NS(=O)(=O)c1ccc(C)cc1)c1c[nH]c2ccccc12	2	-5	1	-29	11*
CC(=O)Oc1ccc(C(c2ccc(OC(C)=O)cc2)c2ccccn2)cc1	0	-313	58*	-120	34*
CCOC(=O)N1CCN(C(=O)c2oc3ccc(S(=O)(=O)N(CC)CC)cc3c2C)CC1	1	6	-1	-2	0
CCN(CC)C(=O)CSc1ncnc2sc(-c3ccccc3)cc12	-6	-11	2	-8	9.3*
COC(=O)c1[nH]c2ccc(C)cc2c1NC(=O)NC1CCCCC1	12	-8	2	-17	7
Nc1ccc(N(CCO)CCO)cc1	5	-17	4	-34	12*
Nc1nonc1-n1nnc(C(=O)N/N=C/c2cccc(Cl)c2)c1-c1ccc2c(c1)OCO2	-1	8	-2	16	10*
CCOCCn1c(SCc2ccccc2)nc2c1c(=O)[nH]c(=O)n2C	1	-17	3	-29	10
Cc1ccc2c(c1)C(CCN)C(=O)N2Cc1ccccc1 (stereo not drawn)	-23	65*	-11	57*	-21
COc1ccccc1C(=O)OCC(=O)NC(C)CCc1ccccc1 (stereo not drawn)	-3	19	-4	-46	13*
Cc1cc2c(cc1C)CSC(c1ccc3ccccc3c1O)SC2	-3	8	-1	11	-4
Cc1cccc2c1-c1sc(C(=O)Nc3cccnc3)cc1CO2	-9	-19	4	-26	11*
CCN1CCN(C(c2cccs2)C(C)NC(=O)c2cccnc2)CC1 (stereo not drawn)	3	-1	0	-17	6
C=CCN1C(=O)C(O)(CC(=O)c2ccccc2)c2ccccc21 (stereo not drawn)	-5	11	-2	-8	5
CCc1c(C)nc2ncnn2c1N1CCCC(C(=O)Nc2ccc(NC(C)=O)cc2)C1 (stereo not drawn)	2	-10	2	-26	13*
COc1cc(/C=C2/SC(=S)N(CC(=O)O)C2=O)ccc1OCC(=O)Nc1ccc(C)c(C)c1	0	13	-2	-7	2
SMILES	HTR2A ag	MOR-DOR inv ag	MOR-DOR ag	HTR5A inv ag	HTR5A ag
Cc1cccc(NC(=O)C2(C)CC3c4ccccc4C2c2ccccc23)c1 (stereo not drawn)	11	-73	14	-37	10*
CC(/C=C/C=C/c1ccccc1)=N/NC(=O)CNc1ccc(C)cc1	3	-30	5	-8	3
NC(=O)c1ccccc1NC(=O)CS(=O)(=O)Cc1ccccc1	0	-18	3	-9	9.6*
CC(=O)n1cc(N(C(=O)CCl)c2ccc(C)cc2)c2ccccc21	-2	-339	66*	4	55*
COc1cccc(NC(=O)CN(C)C(=O)CCNC(=O)c2ccccc2OC)c1	-2	12	-2	-10	4
O=S(=O)(NC1CC(NS(=O)(=O)OCC(Cl)(Cl)Cl)C2CCCCC12)OCC(Cl)(Cl)Cl (stereo not drawn)	15*	-33	6	-14	8
O=C(CN(Cc1ccco1)C(=O)c1ccc(N2CCCC2=O)cc1)Nc1ccccc1C(F)(F)F	3	6	-1	-6	2
COc1ccc(N2CCN(C(=O)c3sc4ncn(CC(=O)N5CCCCC5C)c(=O)c4c3C)CC2)cc1 (stereo not drawn)	-4	11	-2	-1	-1
O=C(CN1C(=O)NC2(CCCC2)C1=O)N1CCc2ccccc2C1	2	0	0	3	-1
CC(=O)Nc1ccc(NC(=O)CCCN2C(=O)c3ccccc3C2=O)cc1	6	-9	2	-28	9.8*
CC(C)CNC(=O)C(=O)NCC1OCCCN1S(=O)(=O)c1cccs1 (stereo not drawn)	13	17	-3	-23	3
CCCNC(=O)Cn1c(=O)oc2cc(S(=O)(=O)N3CC(C)CC(C)C3)ccc21 (stereo not drawn)	-3	8	-2	-41	11*
O=C(NNc1ccc([N+](=O)[O-])cc1)Nc1ccccc1	-2	8	-2	-8	-2
O=C(Nc1ccc(C(=O)N2CCCCC2)cc1)c1ccc([N+](=O)[O-])cc1	-8	2	0	-21	6
Cc1c(C(=O)NCCC2=CCCCC2)sc2ncnc(N3CCCCC3C)c12 (stereo not drawn)	0	4	-1	-44	11*
O=C(CN1C(=O)C(=O)c2ccccc21)OCN1C(=O)c2ccccc2C1=O	0	30	-6	5	-2
CC(=O)c1cccc(NS(=O)(=O)c2ccc(NC(=O)N3CCCCC3)cc2)c1	0	4	-1	-5	11*
Cc1cccc2c1-c1sc(C(=O)NCCCN3CCC(C)CC3)cc1CO2	-13	-22	4	6	11*
CCNC(=O)NC(=O)C(C)OC(=O)[C@H](C)NS(=O)(=O)c1c(C)c(C)cc(C)c1C (stereo partly drawn)	-2	2	0	-10	5
CCCC(=Nc1ccccc1OC)C1=C(O)CC(c2ccccc2)CC1=O (stereo not drawn)	3	-9	2	31	-2
COC(=O)Cc1c(O)ccn(CCc2c[nH]c3ccc(OC)cc23)c1=O	-2	3	-1	2	-1
COc1c2ccoc2c(OC(C)=O)c2oc(C)cc(=O)c12	2	18	-4	-37	9.8*
